Source: PubChem (several laboratories)
Shown are actives, neighbours in structure and some others; about 4.5% of the full set was active somewhere.
PrP 5UTR inh: inhibition of PrP 5' UTR reporter expression | cell-based PrP 5' UTR mRNA reporter, plate reader | inhibition, % (test concentration not listed) | 340,000 tested, 0.35% active | AID 488862; in the data active = inhibition above about 52%
FBA Mtb inh: inhibitors of M. tuberculosis fructose-bisphosphate aldolase | 360,000 tested, 2.3% active | purified M. tuberculosis FBA, fluorescence read-out | P9WQA3 | inhibition, % at 1 µM; in the data active = inhibition above about 27%
Target sequence (P9WQA3 whole entry, looked up): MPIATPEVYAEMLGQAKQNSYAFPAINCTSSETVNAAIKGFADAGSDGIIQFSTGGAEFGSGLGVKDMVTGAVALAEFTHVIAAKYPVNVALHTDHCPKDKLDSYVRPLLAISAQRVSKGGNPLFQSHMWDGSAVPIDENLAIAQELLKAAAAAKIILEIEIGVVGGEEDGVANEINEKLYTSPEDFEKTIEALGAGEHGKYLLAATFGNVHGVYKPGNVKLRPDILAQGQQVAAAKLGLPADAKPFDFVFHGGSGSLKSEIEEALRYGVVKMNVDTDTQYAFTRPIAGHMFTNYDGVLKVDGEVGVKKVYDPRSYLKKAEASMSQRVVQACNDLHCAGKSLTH
GDH-TPI inh: inhibits GDH-TPI coupling enzymes, artifact for Mtb FBA screen | inhibition, % at 4.8 µM | 360,000 tested, 1.2% active | AID 588335 | GDH-TPI coupled enzyme counterscreen, NADH absorbance; in the data active = inhibition above about 30%
BJeLR lethal: BJeLR cell viability loss | BJeLR (HRASV12) viability, CellTiter-Glo ATP luminescence, 48 h | inhibition, % (concentration not given with the values) | 300,000 tested, 0.17% active | AID 1554; in the data active = inhibition above about 50%
PrPC surface inh: reduces human prion protein on the cell surface. cell surface PrPC, TR-FRET read-out. inhibition, % at 13.8 µM. 370,000 tested, 0.43% active. AID 720596; in the data active = inhibition above about 24%
PfHsp40 yeast: compounds rescuing yeast from Plasmodium falciparum HSP40 toxicity; 340,000 tested, 0.68% active; growth rescue, % at 12.5 µM; AID 504582; S. cerevisiae expressing PfHsp40, growth rescue, ATP luminescence; in the data active = growth rescue above about 28%, passing the limit was not always enough;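 also: yeast W303a lacking pdr1 and pdr3 grown in galactose medium; growth measured after three days at 30 °C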
PrP UTR cherry: prion 5' UTR mRNA inhibition, cherry-pick retest | inhibition, % at 2.5 µM | 1,100 tested, 48% active | cell-based prion protein 5' UTR reporter, plate reader | AID 504592 | shares compounds with PrP 5UTR inh; in the data active = inhibition above about 54%
Each line names hits and unclear results; the compound was inactive in the other large screens (follow-up assays come after a bar, where shown).

c1ccc(OCCCc2nc(-c3cccnc3)no2)cc1	none
CCN(CC)c1ccc(C2NC(=O)c3ccccc3N2)cc1 (stereo not given)	PrP 5UTR inh 60 (no result: BJeLR lethal) | PrP UTR cherry inactive
COC(=O)[C@]12C[C@H](CC(=O)N3CCCC3)C(=O)N(Cc3ccc(Cl)cc3Cl)C1=C[C@H](C(C)(C)C)O[C@@H]2C	none (no result: PrP 5UTR inh, FBA Mtb inh, GDH-TPI inh, BJeLR lethal, PfHsp40 yeast)
Cc1cc2cc3c(=O)[nH]c(=O)[nH]c3nc2cc1C	none (no result: PrP 5UTR inh, FBA Mtb inh, GDH-TPI inh, PfHsp40 yeast)
O=C(c1cc(Cl)ccc1F)N1CCCC(c2nc(-c3cccs3)no2)C1 (stereo not given)	none (no result: PrP 5UTR inh, FBA Mtb inh, GDH-TPI inh, BJeLR lethal, PfHsp40 yeast)
CC(C)(C)OC(=O)C[C@@H]1C/C=C\C[C@H](CC(=O)N(CCO)Cc2ccccc2)C(=O)N[C@H](C(C)(C)C)COC1=O	PrP 5UTR inh 60 (no result: BJeLR lethal) | PrP UTR cherry inactive
CCOC(=O)/C(C#N)=C1/C=CN(C)C=N1	GDH-TPI inh 50.3
CN(C(=O)c1ccccc1C(=O)OCC(=O)NCc1cccs1)C1CCCCC1	PrP 5UTR inh 55 | PrP UTR cherry inactive
FC(F)(F)c1cccc(NC(=S)NNC(=S)Nc2cccc(C(F)(F)F)c2)c1	none (no result: PrP 5UTR inh, FBA Mtb inh, GDH-TPI inh, PrPC surface inh, PfHsp40 yeast)
C[C@@H]1O[C@@H](O[C@H]2C[C@@H](O)[C@]3(CO)[C@H]4[C@H](O)C[C@]5(C)[C@@H](C6=CC(=O)OC6)CC[C@]5(O)[C@@H]4CC[C@]3(O)C2)[C@H](O)[C@H](O)[C@H]1O	PrP 5UTR inh 92, BJeLR lethal 80 (no result: PrPC surface inh) | PrP UTR cherry 90
COc1ccccc1Cc1c(-c2ccc(OC)c(OC)c2)nc2c(C)cc(Br)cn12	none (no result: PrP 5UTR inh, GDH-TPI inh, BJeLR lethal, PfHsp40 yeast)
Cc1cc(C)c(S(=O)(=O)N2CCN(C(=O)CCOc3ccccc3C)CC2)c(C)c1	PrP 5UTR inh 88 (no result: BJeLR lethal) | PrP UTR cherry inactive
CCOC(=O)C1=CN(CC2CCCCC2)CCC1=O	PrP 5UTR inh 84 (no result: BJeLR lethal) | PrP UTR cherry inactive
CC1CN(c2nc3ccccc3nc2SCC(=O)N2CCN(S(=O)(=O)c3ccccc3)CC2)CC(C)O1 (stereo not given)	none (no result: PrP 5UTR inh, FBA Mtb inh, GDH-TPI inh, BJeLR lethal, PfHsp40 yeast)
CC(=O)N(c1ccc(Cl)cc1)c1cn(C(C)=O)c2ccccc12	none
O=C(N/C(=C/C=C/c1ccccc1)C(=O)N1CCOCC1)c1ccccc1Cl	none
Cc1ccc2c(COC(=O)CC3Sc4ccccc4NC3=O)cc(=O)oc2c1C (stereo not given)	none
CC(NC(=O)c1ccncc1)c1ccc(Br)cc1 (stereo not given)	none
Cc1cc(=O)oc2cc(OCC(=O)NCCCN3CCOCC3)c(Cl)cc12	none
COc1cccc(-n2c(C)cc(/C=C3\C(=N)N4N=C(CC(=O)N5CCOCC5)SC4=NC3=O)c2C)c1	GDH-TPI inh 31
O=C1CN(CC(=O)N2CCOCC2)c2ccccc2O1	none (no result: PrP 5UTR inh, FBA Mtb inh, GDH-TPI inh, PrPC surface inh, PfHsp40 yeast)
COc1ccc(NC(=O)N(C)C[C@H]2Oc3ccc(NC(=O)Nc4ccc(C(F)(F)F)cc4)cc3C(=O)N([C@H](C)CO)C[C@@H]2C)cc1	PrP 5UTR inh 65 (no result: BJeLR lethal) | PrP UTR cherry inactive
CC(=O)C1C(=O)C=C(c2cccs2)CC1c1ccccc1 (stereo not given)	none
COc1cc2cc(C#N)c(SCC(=O)N3CCOCC3)nc2cc1OC	PrP 5UTR inh 72 | PrP UTR cherry inactive
CCC(C)N(C(=O)CN1C(=O)C2CCCCN2C(=O)c2ccccc21)C(C)CC (stereo not given)	none (no result: PrP 5UTR inh, FBA Mtb inh, GDH-TPI inh, BJeLR lethal, PfHsp40 yeast)
CCn1c(=N)c(S(=O)(=O)c2ccc(C)cc2)cc2c(=O)n3ccccc3nc21	none (no result: PrP 5UTR inh, FBA Mtb inh, GDH-TPI inh, PfHsp40 yeast)
CN(C)c1cccc(C(=O)OCC(=O)N(Cc2ccccc2)C2CCS(=O)(=O)C2)c1 (stereo not given)	PrP 5UTR inh 60 (no result: BJeLR lethal) | PrP UTR cherry inactive
CCOC(=O)c1cccc(NC(=O)/C=C/c2ccc3c(c2)OCO3)c1	PrP 5UTR inh 60 | PrP UTR cherry inactive
O=C(NCCc1ccccc1)c1ccc2c(c1)OCCO2	PrP 5UTR inh 88 | PrP UTR cherry 83
Cc1ccc(NC(=O)C2CCCN(S(=O)(=O)c3cnc[nH]3)C2)c(Br)c1 (stereo not given)	PrP 5UTR inh 73 | PrP UTR cherry inactive
Cc1ccc(S(=O)(=O)NCCC(=O)N2CC(C)OC(C)C2)cc1 (stereo not given)	PrP 5UTR inh 75 | PrP UTR cherry inactive
CCOC(=O)OC(C)OC(=O)[C@@H]1N2C(=O)[C@@H](NC(=O)[C@H](N)c3ccccc3)[C@H]2SC1(C)C (stereo not given in full)	PrP 5UTR inh 54 (no result: BJeLR lethal) | PrP UTR cherry inactive
C=CCSc1nc2sc3c(c2c(=O)n1-c1ccc(C)cc1)CCN(C)C3	none
O=c1c(-c2ccc([N+](=O)[O-])cc2)coc2c(O)c(O)ccc12	none
O=C(O)COc1ccccc1/C=C1\SC(=S)N(NC(=O)c2ccccc2O)C1=O	GDH-TPI inh 33
Oc1ccccc1-c1cnc2cccnn12	none (no result: PrP 5UTR inh, BJeLR lethal, PfHsp40 yeast)
CC(C)C(NC(=O)C(C(C)C)N(C)C)C(=O)N(C)C(C(=O)N1CCCC1C(=O)N1CCCC1C(=O)NCc1ccccc1)C(C)C (stereo not given)	PrP 5UTR inh 62 (no result: BJeLR lethal) | PrP UTR cherry 89
C[C@@H]1OCN(C)[C@H]2C[C@H]3c4[nH]c5cccc(-c6cccc(F)c6)c5c4CCN3C(=O)[C@@H]12	none (no result: PrP 5UTR inh, FBA Mtb inh, GDH-TPI inh, BJeLR lethal, PfHsp40 yeast)
COc1ccc(-c2c(C)c3ccc(OCC(C)=O)cc3oc2=O)cc1	none (no result: FBA Mtb inh, GDH-TPI inh, PrPC surface inh)
O=C(O)c1ccc(N/N=C/c2ccc3c(c2)OCO3)cc1	PrP 5UTR inh 77, GDH-TPI inh 33 | PrP UTR cherry 65
FC(F)(F)c1ccccc1-n1ccnc1	PrP 5UTR inh 60 (no result: BJeLR lethal) | PrP UTR cherry inactive
O=c1c2ccccc2sc2ccc(C#CC3(O)CCCCC3)cc12	PrP 5UTR inh 92 | PrP UTR cherry 86
O=c1c2ccccc2oc2cc(C#CC3(O)CCCCC3)ccc12	PrP 5UTR inh 70, PfHsp40 yeast inconclusive | PrP UTR cherry 55
COC(=O)[C@]12C[C@H](CC(=O)NCCCCc3ccccc3)C(=O)N(CCc3ccc(OC)c(OC)c3)C1=C[C@H](C(C)C)O[C@@H]2C1CC1	none (no result: PrP 5UTR inh, FBA Mtb inh, GDH-TPI inh, BJeLR lethal, PfHsp40 yeast)
O=C(c1ccc(F)cc1)N1CCOCC1	PrP 5UTR inh 69 | PrP UTR cherry inactive
CC(=O)Nc1ccc(SCC(=O)c2cc(C)n(-c3ccccc3F)c2C)cc1	PrP 5UTR inh 68 | PrP UTR cherry inactive
COc1cc(OC)cc(C(=O)N2CCN(Cc3ccccc3Br)CC2)c1	PrP 5UTR inh 85 | PrP UTR cherry inactive
Cc1c(C(=O)O)cccc1-n1c(C)cc(/C=N/Nc2ccc([N+](=O)[O-])cn2)c1C	none
O=S1(=O)c2c(cccc2N2CCSCC2)Oc2ccccc2CN1Cc1cn(Cc2ccc(C(F)(F)F)cc2)nn1	none (no result: PrP 5UTR inh, FBA Mtb inh, GDH-TPI inh, BJeLR lethal, PfHsp40 yeast)
CC(C)[C@H](CO)N(Cc1cccc(F)c1)c1nc(Nc2cccc(Cl)c2)c2ncn(C(C)C)c2n1	none
COc1ccc(-n2c(Cc3cc(=O)[nH]c(=O)[nH]3)nnc2SCC(=O)Nc2ccccc2)cc1	PrP 5UTR inh 57 | PrP UTR cherry inactive
COC(c1ccccc1)c1nnc(CCC(=O)N(C)CCOc2ccccc2)o1 (stereo not given)	none
CC(=O)Nc1ccc(CN2CCCC(CCC(=O)NCc3ccccc3F)C2)cc1 (stereo not given)	PrP 5UTR inh 80 | PrP UTR cherry inactive
N#Cc1c(N2CCCC2)ccc(Br)c1Cl	none
Cc1ccc(C(=O)C(C)OC(=O)CN2C(=O)NC3(CCCC3)C2=O)cc1 (stereo not given)	none
